# Mtb BioA inh: inhibitors of Mycobacterium tuberculosis BioA enzyme. purified M. tuberculosis BioA enzyme, plate reader. inhibition, % at 9.99 µM. actives 0.096% (n = 360,000). AID 602481; in the data active = inhibition above about 40%
# FBA Mtb inh: Mtb fructose-bisphosphate aldolase inhibition | P9WQA3 | purified M. tuberculosis FBA, fluorescence read-out | inhibition, % at 1 µM | actives 2.3% (n = 360,000) | AID 588726; in the data active = inhibition above about 27%;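 note: 0% = vehicle and 100% = reference inhibitor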
# Target sequence (P9WQA3 whole entry, looked up): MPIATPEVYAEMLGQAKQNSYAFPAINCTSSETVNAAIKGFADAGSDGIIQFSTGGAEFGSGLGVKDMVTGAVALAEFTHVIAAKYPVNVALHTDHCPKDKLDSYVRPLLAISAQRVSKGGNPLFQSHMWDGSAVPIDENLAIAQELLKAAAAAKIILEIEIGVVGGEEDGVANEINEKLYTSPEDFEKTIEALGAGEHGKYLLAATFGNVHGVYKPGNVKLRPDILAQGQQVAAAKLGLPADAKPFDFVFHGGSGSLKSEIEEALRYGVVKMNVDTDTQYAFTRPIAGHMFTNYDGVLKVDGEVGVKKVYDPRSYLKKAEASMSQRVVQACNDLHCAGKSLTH
# GDH-TPI counter: counter-screen for M. tuberculosis FBA inhibitors: GDH-TPI coupled enzymes. inhibition, % at 4.8 µM. GDH-TPI coupled enzyme counterscreen, NADH absorbance. AID 588335. actives 1.2% (n = 360,000); in the data active = inhibition above about 30%;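 note: 0% = DMSO wells and 100% = wells lacking the enzyme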
# BH1578 lux ind: induces V. cholerae light production without autoinducers; V. cholerae BH1578 lux reporter, luminescence, 6 h; activation, % at 18.7 µM; AID 588436; actives 0.16% (n = 350,000); in the data active = activation mostly above about 9.7%, no sharp cut-off
# Starred values were filed as active, the others as inactive; i = inactive; . = not tested or not shown; + = active, no number. Compounds with a hit are over-represented: about 3% of the library has one in this group of screens.
SMILES,Mtb BioA inh,FBA Mtb inh,GDH-TPI counter,BH1578 lux ind
O=C(N/N=C/c1cccc(Oc2ccccc2)c1)c1ccc(O)cc1O,2,1,34*,i
O=c1[nH]cccc1-c1nc2ccccc2n1Cc1cccc(Cl)c1,-2,135*,3,0
C/C(=N\Nc1cccc(C(=O)O)c1)c1cc2ccccc2o1,.,-2,48*,0
CCCc1nc2c([nH]1)c(=O)n(C)c(=O)n2C,-1,-1,-1,i
COC(=O)Cc1c(C)c2ccc(OCC(=O)N(C)C)cc2oc1=O,1,138*,20,i
C[C@H](CO)N1C[C@H](C)[C@H](CN(C)Cc2ccccc2)OCCCC[C@H](C)Oc2ccc(NC(=O)C3CCCCC3)cc2C1=O,-1,.,.,.
C[C@@H]1CCCCO[C@H](CN(C)C(=O)Nc2ccccc2)[C@@H](C)CN([C@@H](C)CO)C(=O)c2cc(NC(=O)CCCN(C)C)ccc2O1,0,.,.,.
COc1ccc(-c2cc(-c3ccc(OC)cc3)nc(-c3ccc4c(c3)NC(=O)CO4)c2)cc1,-2,1,32*,i
COC(=O)C/C=N/N=C1/NC(=O)/C(=C/C(=O)O)S1,.,-4,35*,-3
CCOC(=O)c1ccc(-c2ccc(/C=N/NC(=O)CN(c3ccccc3Br)S(C)(=O)=O)o2)cc1,.,6,32*,0
CCn1cc(/C=C(\NC(=O)c2ccccc2)C(=O)NCCCN2CCOCC2)c2ccccc21,2,-2,40*,i
Cc1cccn2c(=O)c3cc(C(=O)NCc4ccc(F)cc4)c(=N)n(CC4CCCO4)c3nc12 (configuration not stated),3,+,0,i
CCCC#Cc1ccc2c(c1)O[C@H](CN(C)Cc1cncnc1)[C@@H](C)CN([C@@H](C)CO)S2(=O)=O,1,.,.,.
O=c1[nH]c(N/N=C\c2ccc3c(c2)OCO3)nc2ccccc12,0,15,29,0
COc1ccc(/C=N/NC(=O)c2ccc3c(c2)OCO3)cc1,-2,-6,20,-1
O=c1c2ccccc2[nH]c2ccc(F)cc12,.,156*,5,0
COc1ccc(CCNC(=O)c2cc3c(=O)n4cccc(C)c4nc3s2)cc1OC,2,1,-9,0
Cn1cccc1CC(=O)N/N=C/c1cccc2ccccc12,-1,-3,27,i
O=C1c2ccccc2NC2CCCCC12 (configuration not stated),1,0,8,-7
CN(C)CC(=O)Nc1ccc2c(c1)[C@@H]1C[C@H](CC(=O)NCCN3CCCCC3)O[C@@H](CO)[C@@H]1O2,0,.,.,.
CC(C)c1cc2cc3ccc(=O)oc3cc2o1,1,17,11,-8
COc1cccc(/C=N/NC(=O)c2[nH]c(C)c(C(=O)N/N=C/c3cccc(OC)c3)c2C)c1,0,-5,42*,-1
CC(CC(=O)Nc1ccc2c(c1)c(=O)n(C)n2Cc1ccc(F)cc1)c1ccccc1 (configuration not stated),0,130*,2,0
COC(=O)c1ccc(N=NN2CCOCC2)cc1,.,0,15,0
CO[C@@H]1CN(C)C(=O)c2cc(NS(C)(=O)=O)ccc2OC[C@@H](C)N(S(C)(=O)=O)C[C@@H]1C,-3,.,.,.
SMILES,Mtb BioA inh,FBA Mtb inh,GDH-TPI counter,BH1578 lux ind
CC1(C)Cc2c(sc3nc[nH]c(=O)c23)CO1,-3,3,9,0
O=C(Nc1c(-c2ccccc2)nc2ccccn12)c1ccco1,0,-2,17,0
CCn1c(/C=N/Nc2ccc(C(=O)O)cc2)nc2ccccc21,5,0,24,i
COc1ccccc1C1CC(c2ccco2)=NN1c1ccccc1 (configuration not stated),.,148*,12,i
CC1(C)CC(N2CCOCC2)=CC(=[N+]2CCOCC2)C1,0,-6,29,-1
C[C@@H]1CN([C@@H](C)CO)S(=O)(=O)c2ccc(-c3cccc(F)c3)cc2O[C@@H]1CN(C)C(=O)C1CC1,-2,.,.,.
CCOc1ccccc1-c1ccc(C(=O)NCc2ccccc2)o1,1,+,14,0
Cn1c(/C(C#N)=C/Nc2ccccn2)nc2ccccc21,-2,4,31*,.
COc1cc(Cn2c3ccc(NC(=O)CCc4cccnc4)cc3c(=O)n2C)ccc1F,28,177*,3,i
Cc1c(CC(=O)N2C[C@H]3C[C@@H](C2)c2cccc(=O)n2C3)c(=O)oc2cc3occ(C(C)(C)C)c3cc12,-1,14,8,-1
CCCNC(=O)N1C[C@H](O)COC[C@@H]2O[C@@H](CC(=O)N[C@H]3CCN(Cc4ccccc4)C3)CC[C@H]21,-1,.,.,.
O=C1/C(=C/c2ccc(C(=O)O)cc2)CCC/C1=C\c1ccc(C(=O)O)cc1,-1,-4,33*,-1
C/C(=N\NC(=O)c1ccc(C(=O)N/N=C(\C)c2ccco2)o1)c1ccco1,-4,0,31*,0
O=C(Nc1cccnc1)c1cc2c(ccc3ccccc32)o1,9,0,32*,-5
COc1ccc(NC(=O)N(C)C[C@H]2OCCCC[C@H](C)Oc3ccc(N(C)C)cc3C(=O)N([C@H](C)CO)C[C@H]2C)cc1,1,.,.,.
CC(C)CC(=O)Nc1nc(-c2ccc(S(=O)(=O)N3CCOCC3)cc2)cs1,0,31*,-1,-4
COc1ccc(Nc2nnc(SCC(=O)c3cc4ccccc4o3)s2)cc1,.,3,37*,0
CCOC(=O)c1sc(Nc2ccccc2)nc1C,0,2,30,3
CN1CCC[C@H]1CCNc1ccc2c(=O)c3ccccc3n(C)c2c1,-1,187*,33*,0
Cn1ccc(/C=N/N=C2/NC(=O)CS2)n1,-2,-1,46*,i
CO[C@@H]1CN(C)C(=O)c2cc(NS(=O)(=O)c3cccc(F)c3)ccc2OC[C@@H](C)N(Cc2cc(F)ccc2F)C[C@H]1C,-6,.,.,.
O=C(NC1CCCC1)c1cc(=O)[nH]c2ccccc12,-1,3,43*,0
COCC(=O)N(C)C[C@H]1Oc2cc(C#Cc3ccccc3)ccc2S(=O)(=O)N([C@@H](C)CO)C[C@H]1C,0,.,.,.
C/C(=N\Nc1ccc(S(N)(=O)=O)cc1[N+](=O)[O-])c1ccccc1O,-3,-4,22,0
CO[C@H]1CC[C@H]2CCOc3c(C#N)cccc3C(=O)N(C)CC3(CCCCC3)CC(=O)N(C)C[C@H]1O2,-1,.,.,.

# High-throughput results deposited in PubChem by several laboratories.
